The structures appear in SMILES notation. About 83,000 compounds went through this panel and 20% of them were active in at least one assay; those are over-represented in the sample as a whole.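 Activity criterion: percent growth below 10, measured after cells in 96-well plates were exposed to a single compound concentration for 48 hours.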 Values without a mark were called inactive. The source made the active and inactive calls.

Holding throughout (experiment): NCI-60 one-dose screen, 48 h (100 = growth as untreated, 0 = no growth, -100 = all killed)
Holding throughout (details): 10 µM unless noted

The subject of experiment [1] is NCI-H23 lung.
For experiment [2], the system named is NCI-H226 lung.
For experiment [3], the system named is NCI-H322M lung.
Experiment [4] has as its system HOP-62 NSCLC.
Experiment [5] deals with NCI-H460 lung.
The subject of experiment [6] is HOP-92 NSCLC.
In experiment [7] the test system is NCI-H522 lung.
Experiment [8] relates to A549/ATCC NSCLC.
Experiment [9] deals with 786-0 renal.
For experiment [10], the system named is COLO 205 colon.

On to `CN(Cc1ccccc1)c1ccc(SC#N)cc1`, for which the growth in experiment [1] is 89.8%; in experiment [2], 111%; in experiment [3], 94.7%; in experiment [4] it was 108%; in [5] it was 86.6%; in experiment [6] it was 59.7%. For the same molecule, the growth in experiment [7] is 45.5%; in [8], 92%; in experiment [9], 79.4%; in [10], 66.4%.
Regarding `OCCOSCCO`, the growth was 107% in experiment [1]; 102% in experiment [2]; 119% in [3]; 104% in experiment [4]; 111% in [5]; 124% in experiment [6]. Also, the growth in experiment [7] is 96.1%; in experiment [8], 111%; in experiment [9] it was 100%; in [10], 119%.
On to `Cc1nc([N+](=O)[O-])c(Sc2nncc(-c3ccccc3)n2)n1C`, for which the growth in [1] was 82.1%; in experiment [2], 80.1%; in experiment [3], 92.1%; in [4], 95.4%; in [5] it was 110%; in experiment [6], 93.1%. Moreover, the growth was 95.2% in experiment [7], 95.9% in experiment [8], 94% in experiment [9] and 74.5% in [10].
Turning to `O=C(/C(Cl)=N/O)c1ccc(-c2ccccc2)cc1`, the growth in [1] was 93.4%; in experiment [2], 88.7%; in experiment [3], 94.3%; in [4], 96.4%; in experiment [5], 107%; in experiment [6] it was 82.1%. Moreover, the growth in [7] is 30.7%; in [8] it was 107%; in [9], -80.7% (active); in experiment [10] it was 85.5%.
Take `CCCOS(=O)(=O)c1ccccc1`: the growth in experiment [1] was 101%; in [2], 103%; in experiment [3], 102%; in experiment [4] it was 84.6%; in experiment [5], 106%; in experiment [6], 76.1%. Also, the growth in experiment [7] is 104%; in experiment [8], 111%; in experiment [9], 121%; in experiment [10], 108%.
In the case of `O=C1C=Cc2ccccc2/C1=C/c1nc(-c2ccccc2)oc1O`, the growth in [1] was 82.1%; in [2], 73%; in experiment [3] it was 90.6%; in experiment [4], 88.1%; in experiment [5], 98.5%; in [6], 103%. The growth in [7] is 90.3%; in experiment [8], 107%; in experiment [9], 107%; in experiment [10] it was 87.5%.
In the case of `CC1(C)OC2C(COC(c3ccccc3)(c3ccccc3)c3ccccc3)OC(c3c[nH]c4c(N)ncnc34)C2O1` (stereo not drawn), the growth is 62.9% in experiment [1]; 72.9% in experiment [2]; 71.3% in experiment [3]; 81.6% in [4]; 41.1% in experiment [5]; 59.5% in experiment [6]. Moreover, the growth is 55.9% in experiment [7], 44.7% in [8], 62.8% in experiment [9] and 68.3% in [10].
`CCCCCCCCCCCC(=O)OC(C)C(=O)NCCCC` (stereo not drawn): the growth was 97.3% in experiment [1]; 86% in [2]; 91.7% in [3]; 94% in experiment [4]; 105% in experiment [5]; 98.1% in experiment [6]. For the same molecule, the growth in [7] was 104%; in experiment [8], 98.8%; in [9] it was 101%; in experiment [10] it was 109%.
For `Cc1nc(Sc2nc3ccc([N+](=O)[O-])cc3s2)sc1C`, the growth in experiment [1] is -3.96% (active); in experiment [2], 2.43% (active); in experiment [3], 89.2%; in experiment [4], 72.2%; in experiment [5] it was 11.7%; in experiment [6], 1.28% (active). The growth in [7] was -48.1% (active); in experiment [8], 55.9%; in experiment [9], 19.6%; in experiment [10], 27.1%.
Take `Clc1ccc(Cc2nc3ccccc3s2)cc1`: the growth in [1] is 89.3%; in experiment [2] it was 89.2%; in [3], 89.2%; in experiment [4], 115%; in [5] it was 105%; in [6], 122%. The growth in experiment [7] was 99.1%; in experiment [8] it was 96.4%; in experiment [9], 109%; in experiment [10], 117%.
On to `O=C(NOC(=O)c1ccccc1)c1ccccc1`, for which the growth is 107% in [1]; 106% in [2]; 119% in experiment [3]; 105% in experiment [4]; 97.9% in experiment [5]; 101% in experiment [6]. Moreover, the growth in [7] is 98%; in experiment [8] it was 120%; in [9], 93.9%; in experiment [10], 117%.
Consider `O=C1C=CC(=O)N1c1cccc2c1CCCC2`, for which the growth in experiment [1] is 106%; in experiment [2], 96.4%; in experiment [3], 91.9%; in experiment [4] it was 105%; in experiment [5], 109%; in experiment [6] it was 84.2%. Further, the growth was 11.6% in [7], 104% in experiment [8], 105% in [9] and 49.1% in [10].
In the case of `CC1=CC(=O)C=CC1(C)C(Cl)(Cl)Cl` (stereo not drawn), the growth in experiment [1] is 100%; in experiment [2], 95.2%; in experiment [3], 102%; in experiment [4], 84.7%; in [5], 104%; in experiment [6], 106%. In addition, the values for the growth in experiment [7] and in [9] were 82.2% and 101%, respectively.
With `NC1=C(Br)C(=O)c2ncccc2C1=O`, the growth was -46% (active) in [1]; 90.4% in experiment [2]; 34.9% in experiment [3]; -73.1% (active) in [4]; -73.9% (active) in experiment [5]; 34.5% in experiment [6]. Moreover, the growth in experiment [7] is -59.1% (active); in experiment [8], -52.6% (active); in [9], 11.4%; in experiment [10], 37.9%.
Consider `COc1cc(NC(=O)C2=C(C)NC(C)=C(C(=O)Nc3cc(OC)c(Cl)cc3OC)C2c2cccc([N+](=O)[O-])c2)c(OC)cc1Cl`, for which the growth in experiment [1] is 34.6%; in [2], 45.7%; in [3], 46.3%; in experiment [4] it was 43.2%; in experiment [5], 36.8%; in experiment [6] it was 13.2%. Also, the growth in experiment [7] was 46.8%; in [8], 35.7%; in experiment [9], 39%; in experiment [10] it was 50.5%.
